# Results taken from PubChem BioAssay (Tox21).
# Results filed as inconclusive are left out. Unmarked numbers belong to inactive results. Activity calls are given as the source filed them. Calls come from the whole dose curve; as a rule, active = well fitted inhibition curve with a large enough effect in the repeat runs; inconclusive = weak or mixed curves; inactive = no such curve, though single readings can be large or run the other way.
# Target: Cytochrome P450 1A2 (Homo sapiens) (UniProt P05177)
# Sequence (P05177 whole entry, looked up): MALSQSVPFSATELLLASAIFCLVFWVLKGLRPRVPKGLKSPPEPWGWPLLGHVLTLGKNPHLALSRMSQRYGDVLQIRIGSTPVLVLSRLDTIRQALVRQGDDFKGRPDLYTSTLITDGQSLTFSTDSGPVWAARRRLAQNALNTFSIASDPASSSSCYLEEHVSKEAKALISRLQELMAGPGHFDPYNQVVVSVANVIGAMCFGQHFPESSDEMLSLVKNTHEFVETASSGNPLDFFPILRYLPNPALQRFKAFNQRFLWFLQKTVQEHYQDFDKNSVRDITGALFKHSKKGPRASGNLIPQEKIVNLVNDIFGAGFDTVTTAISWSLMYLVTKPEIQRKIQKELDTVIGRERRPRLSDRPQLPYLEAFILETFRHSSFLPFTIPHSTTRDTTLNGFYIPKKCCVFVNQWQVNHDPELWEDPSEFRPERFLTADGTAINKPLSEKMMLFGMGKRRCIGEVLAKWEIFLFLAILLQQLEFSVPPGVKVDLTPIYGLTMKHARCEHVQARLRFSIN
# Assay: Cytochrome P450 Family 1 Subfamily A Member 2 (CYP1A2) small molecule antagonists: luciferase reporter qHTS assay (AID 1671199); note: nearly all actives have a fitted effect of over 50% in size
# Details: P450-Glo CYP1A2 enzyme, luciferin luminescence, 1 h; series mostly up to 53 µM; activity change, negative = inhibition: at the top concentration
# Excerpt: National Center for Advancing Translational Sciences [NCATS]
# U.S. Environmental Protection Agency [EPA]
# National Institutes of Environmental Health Sciences [NIEHS]
# National Toxicology Program [NTP]
# U.S. Food and Drug Administration [FDA]
# Cytochrome P450 (CYP) enzymes are membrane-bound hemeproteins that play a key role in metabolism of drugs and xenobiotics. Evaluation of the effect of chemicals on CYP isozymes is useful to minimize the adverse drug reactions and toxicities in drug development process. Tox21 chemicals were tested for their effect on CYP enzyme activities by using P450-Glo (TM) screening systems (Promega Corporation, Madison, WI). These systems provide a luminescent method containing proluciferin substrates and are converted to luciferin products by CYP isozymes. The luciferin products formed are detected with a luciferin detection reagent, and the amount of light produced is proportional to CYP activity. P450-Glo (TM) CYP1A2 screening system (Catalog. No. V9770) was used to detect the compounds that interfere in CYP1A2 activity. The positive control compound used for CYP1A2 assay is furafylline (Sigma-Aldrich, St. Louis, MO).
# Tox21 Assay Protocol Summary:
# Two ul of enzyme-substrate mix was dispensed into medium binding white/solid 1536-well plates (Greiner Bio-One North America Inc., Monroe, NC) using a BioRaptr Flying Reagent Dispenser (FRD, Beckman Coulter, Brea, CA). Compounds dissolved in DMSO and positive control (furafyllline) were transferred to the assay plates at 23 nl using a Pintool station (Wako, San Diego, CA). The assay plates were incubated at room temperature for 10 min. Then 2 ul of NADPH regeneration solution was added to each well of the assay plates using an FRD and incubated at room temperature for 1 h. The reaction was stopped by adding 4 ul of detection reagent using an FRD and after 20 min incubation at room temperature the luminescence signal was measured using a ViewLux plate reader (Perkin Elmer, Shelton, CT). Data were expressed as relative luminescence units.
# % is set by controls: 0 for no effect and ±100 for the full control effect; potency is the fitted concentration of half-maximal effect.
SMILES,"activity change, negative = inhibition",Potency
CN1[C@@H]2CC[C@H]1CC(NC(=O)n1c(=O)[nH]c3ccccc31)C2 (stereo not given in full),8.2%,
CC/C=C\C#N,-17.4% [at 115 µM],
CO[Si](CCCNCCC[Si](OC)(OC)OC)(OC)OC,-12.2% [at 115 µM],
CCCCc1ccc(N)cc1,,35.6 µM (active)
CC1CCN(CCCC(=O)c2ccc(F)cc2)CC1,-11.1%,
CC(C)c1ccc2oc3nc(N)c(C(=O)O)cc3c(=O)c2c1,,17.4 µM (active)
COC(=O)CCCC(=O)O,-11.7% [at 115 µM],
O=C(O)c1cccc(C(=O)O)n1,-28% [at 115 µM],
O=c1[nH]c(=O)n([C@H]2O[C@H](CO)[C@@H](O)[C@@H]2O)cc1/C=C\Br,2.24%,
C(=C(c1ccccc1)c1ccccc1)c1ccccc1,,35.6 µM (active)
c1cc(CN2CCCCC2)cc(OCCCNc2nc3ccccc3s2)c1,3.36%,
CC(C)(C)CC(C)(C)N,,30.8 µM (active)
CC1(C)SC(C)(C)SC(C)(C)S1,-12.5% [at 115 µM],
CC(=O)NC(Cc1ccccc1)C(=O)O (stereo not given),17.2%,
O=C(O)/C=C/c1ccc(Cn2ccnc2)cc1,,24.5 µM (active)
C=C(C)C(=O)OCCC(C)OC(=O)C(=C)C (stereo not given),,31.7 µM (active)
CCCCCCCCCCCCCCC,-20.9% [at 115 µM],
Oc1cc(O)c2c(c1)O[C@H](c1ccc(O)c(O)c1)[C@H](O)C2,0.336%,
CO[Si](OC)(OC)OC,,31 µM (active)
CC(=O)c1ccc(C)cc1,-14.3% [at 115 µM],

SMILES,"activity change, negative = inhibition",Potency
CCCCCCCCCCC1CO1 (stereo not given),-12.2% [at 115 µM],
CCCCCCCCC=O,-8.53% [at 115 µM],
COc1ccc(COC=O)cc1,,63.3 µM (active)
c1ccc(SCCSc2ccccc2)cc1,,31.4 µM (active)
CCCC(=O)O[C@]1(C(=O)CCl)[C@@H](C)C[C@H]2[C@@H]3CCC4=CC(=O)C=C[C@]4(C)[C@@]3(F)C(=O)C[C@@]21C,0.341%,
Cc1c(C)n(CCN(C)C)c2ccc(C(=O)OCCN(C)C)cc12,,17.4 µM (active)
Nc1cc(C(Cl)=C(Cl)Cl)c(S(N)(=O)=O)cc1S(N)(=O)=O,-25.1%,
CC(C)CCCC(C)CCCC(C)CCCCC(C)CCCC(C)CCCC(C)C (stereo not given),-3.71%,
C1CCCCCCCCCCC1,-2.41% [at 23.6 µM],
Cc1onc(-c2ccccc2)c1-c1ccc(S(N)(=O)=O)cc1,-5.5%,
NC(=O)Nc1nc2ccccc2[nH]1,,39.6 µM (active)
CC(C)c1cccc(C(C)C)c1N,,20 µM (active)
CCCCCCCCN(C)CCCCCCCC,-22.5% [at 115 µM],
O=C(CCOCCOCCOCCOCCC(=O)Nc1c(I)cc(I)c(C(=O)O)c1I)Nc1c(I)cc(I)c(C(=O)O)c1I,13.7%,
CC(O)CN(CCCN(C)C)CCCN(C)C (stereo not given),-16.1% [at 115 µM],
CCOC(=O)[C@H](CCc1ccccc1)N[C@@H](C)C(=O)N1CCC[C@H]1C(=O)O,12.3%,
NC(=O)c1ncn([C@@H]2O[C@H](CO)[C@@H](O)[C@H]2O)c1O,13.4%,
O=Cc1ccccc1[N+](=O)[O-],,31.7 µM (active)
C1C2OC2C2C1C1CC2C2OC12 (stereo not given),-17.9% [at 115 µM],
COC(=O)CCCCCCCCC(=O)OC,,40.1 µM (active)
